Reference: PubChem BioAssay AID651823 (Broad Institute, 2012)
The other results are listed elsewhere or left out. Cut-off read from the data, not from the text of the source: active = max delta Tm above about 0.48 degrees C; inactive = the rest.

Molecular target: Kelch-like ECH-associated protein 1 (Homo sapiens) (UniProt Q14145)
Experiment: Tm shift of Keap1 Kelch upon compound binding – biophysical, thermal shift, RT-PCR instrument, cherry-pick, dose response (AID 651823)
Conditions: stronger effect = higher value; at 50 µM unless noted

Kelch-like ECH-associated protein 1 (Homo sapiens), sequence (Q14145 whole entry, looked up): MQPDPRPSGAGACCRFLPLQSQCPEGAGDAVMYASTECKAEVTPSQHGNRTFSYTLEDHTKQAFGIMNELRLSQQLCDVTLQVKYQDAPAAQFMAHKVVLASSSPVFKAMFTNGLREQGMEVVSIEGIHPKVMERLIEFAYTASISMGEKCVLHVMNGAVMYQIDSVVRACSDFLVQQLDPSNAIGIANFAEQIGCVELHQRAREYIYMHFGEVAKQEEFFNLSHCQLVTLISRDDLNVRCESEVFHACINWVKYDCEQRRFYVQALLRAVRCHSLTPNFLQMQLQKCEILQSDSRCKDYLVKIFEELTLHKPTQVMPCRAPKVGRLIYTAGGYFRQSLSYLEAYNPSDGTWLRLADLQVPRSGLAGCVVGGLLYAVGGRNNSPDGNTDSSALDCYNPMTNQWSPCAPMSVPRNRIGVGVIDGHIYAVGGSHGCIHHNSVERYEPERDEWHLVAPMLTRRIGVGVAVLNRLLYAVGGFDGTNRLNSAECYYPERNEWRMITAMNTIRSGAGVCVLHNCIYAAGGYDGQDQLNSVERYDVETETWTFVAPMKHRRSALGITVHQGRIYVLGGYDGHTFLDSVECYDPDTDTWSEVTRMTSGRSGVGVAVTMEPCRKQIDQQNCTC

Max delta Tm, inactive:
O=C(NCCOCc1ccc(Cl)cc1)c1ncn[nH]1 -0.19 °C
COc1ccc(Nc2nc(-c3cccnc3)nc3ccccc23)cn1 -0.21 °C [at 1.6 µM]
CN(CCOc1ccc(CC2SC(=O)NC2=O)cc1)c1ccccn1 (centres undefined) -0.09 °C [at 0.8 µM]
COc1ccc(C2c3ccc(O)cc3Oc3ncn(CCCO)c(=N)c32)cc1OC (centres undefined) -0.15 °C [at 6 µM]
